Rows were chosen to be rich in hits. Some 8.1% of all compounds tested hit in one or more screens of this group.
NOMO-1 viab = STK33 inhibitor candidate reducing NOMO-1 cell viability | NOMO-1 AML viability, CellTiter-Glo luminescence, 72 h | inhibition, % (concentration not given with the values) | 37,000 compounds, 7.5% hits; in the data active = inhibition above about 80%; inconclusive = no clear call, values can overlap the other calls
MITF inh = blocks MITF activity; TRPM1 promoter luciferase, luminescence, 24 h; inhibition, % (test concentration not listed); 37,000 compounds, 0.28% hits; in the data active = inhibition above about 85%; inconclusive = no clear call, values can overlap the other calls; inactive = below about 68%;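 also: human melanocyte line stably carrying TRPM1 promoter luciferase reporter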
Shh pathway inh = blocks Sonic Hedgehog signaling; Shh-LIGHT2 Gli-luciferase reporter, 30 h; inhibition, % (test concentration not listed); 22,000 compounds, 2.1% hits;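 active = mean inhibition across valid replicates above about 65%, limit read from the data; inconclusive = mean under the limit, yet half or more replicates past it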;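 also: pathway switched on by Shh-conditioned medium diluted 1 in 25 in low serum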
Hits are given with their value; n = inactive; u = inconclusive; x = no result shown.

SMILES	NOMO-1 viab	MITF inh	Shh pathway inh
C[C@@H]1CCCCO[C@H](CN(C)Cc2ccc(Cl)c(Cl)c2)[C@@H](C)CN([C@H](C)CO)C(=O)c2cc(NC(=O)CCCCCC(=O)Nc3ccccc3N)ccc2O1	125.7	n	x
COc1ccc(C(=O)NC(CC(=O)O)c2ccc(Cl)cc2)cc1 (stereo not given)	n	n	x
C[C@H]1CN([C@@H](C)CO)C(=O)c2cc(NC(=O)Cc3cn(C)c4ccccc34)ccc2O[C@@H]1CN(C)C(=O)Nc1cccc2ccccc12	n	n	x
Cc1cc(Br)c2c(c1)C(O)(CC(=O)c1ccc(C)o1)C(=O)N2 (stereo not given)	u	n	x
C[C@H]1CN([C@@H](C)CO)C(=O)c2cccc(NC(=O)Nc3ccc(C(F)(F)F)cc3)c2O[C@H]1CN(C)C(=O)Nc1ccc(C(F)(F)F)cc1	n	n	n
CSc1ccc(N=CN2C(=O)c3ccccc3C2=O)cc1	n	n	n
COc1ccc(NC(=O)Nc2cccc3c2O[C@@H](CN(C)Cc2ccc(Cl)c(Cl)c2)[C@@H](C)CN([C@@H](C)CO)C3=O)cc1	121	n	x
Cc1nn(C(=O)Cn2cc([N+](=O)[O-])cn2)c(C)c1Br	n	n	x
C[C@@H]1CCCCO[C@H](CN(C)Cc2ccc(C(=O)O)cc2)[C@@H](C)CN([C@H](C)CO)C(=O)c2cc(NC(=O)C3CCCCC3)ccc2O1	n	n	n
O=c1[nH]c(CSc2nnc(-c3cccnc3)n2-c2ccccc2)nc2ccccc12	n	n	x
Cc1ccc(S(=O)(=O)N(C)C[C@H]2Oc3ccc(NC(=O)Nc4ccc(C(F)(F)F)cc4)cc3C(=O)N([C@H](C)CO)C[C@H]2C)cc1	92.0	n	n
CC1(C)C=Cc2c(c(CCO)c3occ(-c4ccc(O)c(O)c4)c(=O)c3c2O)O1	n	n	n
C[C@@H]1CN([C@H](C)CO)C(=O)Cc2cc(NC(=O)CCN3CCOCC3)ccc2O[C@H]1CN(C)Cc1ccc(-c2ccccc2)cc1	n	n	n
Cc1ccc2nc(-c3ccccn3)cc(C(=O)Nc3sc4c(c3C(N)=O)CCc3ccccc3-4)c2c1	n	n	x

Assay outcomes (PubChem)
